Assay outcomes deposited in PubChem by several laboratories.
PfHsp90 set2 = inhibits growth of yeast expressing Plasmodium falciparum Hsp90 | inhibition, % at 9.4 µM | 310,000 tested, 0.32% active | S. cerevisiae expressing PfHsp90, BacTiter-Glo ATP, 48 h; yeast lacking PDR1 and PDR3 efflux regulators | AID 504621;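 active means every replicate shows inhibition above about 80%, whatever the replicate mean, limit read from the data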;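 further: 0% = DMSO neutral controls and 100% = 20 µM radicicol positive controls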
tim10-1 inh = inhibits growth of tim10-1 mutant yeast | S. cerevisiae tim10-1 ts strain growth, BacTiter-Glo, 24 h | inhibition, % at 20 µM | 330,000 tested, 2.2% active;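 active means inhibition of at least 40%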;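 further: mutant grown at 25 °C; 0% = DMSO wells with yeast and 100% = wells holding no yeast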
NLRP3 yeast inh = blocks the NALP3 inflammasome reconstituted in yeast; Yeast reconstituted NLRP3/ASC/caspase-1, beta-gal luminescence, 24 h; inhibition, % at 10 µM; 330,000 tested, 0.39% active; AID 2825;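 active means inhibition of 50% or more; inactive means inhibition below 50%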;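 further: plate controls were induced DMSO wells for no effect and uninduced yeast grown without galactose for full effect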
tim23-1 inh = tim23-1 yeast growth inhibition. S. cerevisiae tim23-1 growth, BacTiter-Glo luminescence, 24 h. inhibition, % at 20 µM. 330,000 tested, 1.3% active;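 active means growth inhibition of the mutant yeast at or above 50%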;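 further: temperature-sensitive mutant grown at 25 °C; plate controls were DMSO-treated mutant yeast for no effect and medium wells lacking yeast for full effect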
TIM10 inh = TIM10 yeast growth inhibition | S. cerevisiae TIM10 strain growth, BacTiter-Glo luminescence, 24 h | AID 463195 | 330,000 tested, 1.4% active | inhibition, % at 10 µM;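 active means inhibition of 40% or more at the single tested concentration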;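 further: wild-type TIM10 isogenic control strain grown at permissive 25 °C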
tim10-1 confirm = tim10-1 yeast growth inhibition, confirmed; shares compounds with tim10-1 inh; S. cerevisiae tim10-1 ts strain growth, BacTiter-Glo, 24 h; inhibition, % at 20 µM; 7,400 tested, 56% active; AID 463213;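 active means inhibition of yeast growth at or above a set limit in either of two repeat tests at 20 µM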;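 further: tim10-1 mutant grown at permissive 25 °C to find synthetic lethal compounds; 0% = DMSO yeast wells and 100% = medium wells without yeast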
TIM10 conf = confirmation of TIM10 yeast growth inhibitors. shares compounds with TIM10 inh. S. cerevisiae tim10 strain growth, BacTiter-Glo luminescence, 24 h. inhibition, % at 10 µM. 4,600 tested, 63% active. AID 463215;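 active means inhibition of yeast growth at or above a set limit in either of two replicates at 10 µM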;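 further: this counterscreen used the strain with wild-type TIM10; 0% = yeast with DMSO and 100% = medium wells lacking yeast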
tim23-1 confirm = confirmation of tim23-1 mutant yeast growth inhibitors; shares compounds with tim23-1 inh; 4,400 tested, 83% active; inhibition, % at 20 µM; S. cerevisiae tim23-1 growth, BacTiter-Glo luminescence, 24 h;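 active means inhibition above about 39% in either of two replicate wells at 20 µM, limit read from the data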;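 further: temperature-sensitive tim23-1 mutant grown at 25 °C; 0% = DMSO wells with yeast and 100% = medium wells without yeast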
* hit, by the source's call; / = no result given. This is a sample that favours compounds with a hit; in the whole collection about 3.7% have one here.

SMILES | PfHsp90 set2 | tim10-1 inh | NLRP3 yeast inh | tim23-1 inh | TIM10 inh | tim10-1 confirm | tim23-1 confirm | others
Cc1oc(=O)c(NC(=O)c2ccccc2)cc1C(=O)c1ccccc1 | / | 62.3* | 38.0 | 56.6* | 53.4* | 61.0* | 59.6* | TIM10 conf=55.1*
O=C(/C(=C\c1ccccc1)c1nc2ccccc2[nH]1)c1ccc(Cl)cc1 | 104.2* | 43.0* | 41.4 | 50.8* | 39.6 | 34.5* | 62.4*
O=C(NCc1ccc2c(c1)OCO2)Nc1ccc(F)cc1 | 21.0 | -11.6 | 26.6 | -6.5 | -3.0 | / | /
Cc1cccc(-n2c(-c3csc4ccccc34)n[nH]c2=S)c1 | -19.5 | 45.1* | 16.6 | 50.6* | 37.7 | 29.6 | 42.9*
CN(Cc1ccc(F)cc1)Cc1nc(-c2cnccn2)no1 | 8.7 | 13.4 | 3.9 | 16.8 | -5.3 | / | /
Cc1nc(N2CCN(c3ccccc3O)CC2)c2c(-c3ccccc3)csc2n1 | -40.0 | 42.3* | 26.7 | 50.6* | 33.5 | 31.5* | 48.2*
Oc1ccc2ccccc2c1N=Nc1ccccn1 | 124.7* | 51.8* | 44.4 | 52.4* | 25.1 | 45.9* | 58.8*
COCCOC(=O)c1sc2nc[nH]c(=O)c2c1C | 18.2 | -2.4 | 7.5 | -8.9 | 3.0 | / | /
CN(Cc1ccc(OC(F)F)cc1)C(=O)c1cccc(S(=O)(=O)N2CCN(c3ccccc3)CC2)c1 | 7.1 | / | / | / | / | / | /
CC(c1ccccc1)N1C(=O)/C(=C/c2ccncc2)SC1=S (stereo unspecified) | -12.0 | 66.4* | 40.6 | 72.6* | 62.5* | 61.2* | 28.5 | TIM10 conf=72.7*
CN1/C(=C\C(=O)Nc2ccc(Cl)cc2)C(C)(C)c2ccccc21 | 36.5 | 51.7* | 18.4 | 68.2* | 58.9* | 61.8* | 77.8* | TIM10 conf=54.5*
S=c1[nH]nc(C2CCCCC2)n1/N=C/c1ccccc1Cl | -37.8 | 57.7* | 22.5 | 64.0* | 27.4 | 28.7* | 60.8*
Clc1ccc(CSc2nccn2Cc2ccccc2)cc1 | / | 47.9* | 37.5 | 50.5* | 60.1* | 43.9* | 53.6* | TIM10 conf=44.2*
O=C1OC(c2ccc(Br)cc2)=N/C1=C\c1ccco1 | 8.3 | 57.1* | 13.6 | 57.7* | 44.8* | 25.9 | 44.4* | TIM10 conf=9.9
Cc1cccc(CSCc2ccc(C(=O)NCC3CCCO3)o2)c1 (stereo unspecified) | 15.5 | -11.7 | 0.6 | 0.4 | -54.4 | / | /
CCC(=O)NC(=S)NNC(=O)c1ccccc1[N+](=O)[O-] | 10.4 | 45.4* | 12.8 | 56.5* | 53.1* | 76.4* | 64.1* | TIM10 conf=60.2*
CCOC(=O)CSc1nc2c(c(=O)n(C)c(=O)n2C)n1CCCc1ccccc1 | 23.6 | / | / | / | / | / | /
COc1ccc(SN=C2C(C)=CC(=O)C=C2C)cc1 | 91.2* | 70.9* | 10.9 | 75.0* | 91.3* | 73.0* | 74.5* | TIM10 conf=96.4*
CC(C(=O)Nc1ccncc1)(c1ccccc1)c1ccccc1 | -5.9 | 13.9 | -5.4 | 10.7 | 26.4 | / | /
O=C(Nc1nnc(SCc2ccc(F)cc2)s1)C1CC(=O)N(Cc2ccccc2)C1 (stereo unspecified) | 2.8 | 14.3 | 2.0 | 10.6 | 6.9 | / | /
OCCCn1c(C2CCCN2c2nc(-c3ccc(Cl)cc3)cs2)nc2cc(Cl)c(Cl)cc21 (stereo unspecified) | -16.7 | 18.2 | 16.1 | 6.4 | 2.6 | / | /
COc1cc(OC)cc(C(=O)NNC(=O)CNC(=O)c2cccs2)c1 | 13.2 | -4.7 | 8.6 | 11.1 | 23.6 | / | /
Oc1ccc(Br)cc1/C=N/n1c(-c2ccccc2)n[nH]c1=S | -10.0 | 46.4* | 9.7 | 56.8* | 21.8 | 41.3* | 59.0*
Cc1cc2nc(-c3cc(N4CCOCC4)ccc3[N+](=O)[O-])ccn2n1 | / | 1.4 | 9.7 | 4.9 | -7.8 | / | /
Cc1ccc(/C(N)=N/OC(=O)CCCc2ccccc2)cc1 | 7.1 | 53.9* | 1.3 | 69.6* | 59.5* | 49.2* | 66.5* | TIM10 conf=63.2*
SMILES | PfHsp90 set2 | tim10-1 inh | NLRP3 yeast inh | tim23-1 inh | TIM10 inh | tim10-1 confirm | tim23-1 confirm | others
CN1C(=O)S/C(=C\c2ccc(-n3cncn3)cc2)C1=O | 1.8 | 13.7 | 35.1 | 12.6 | -2.5 | / | /
COc1ccc(N(CC(=O)NC2CCCCCC2)S(=O)(=O)c2ccc(C)cc2)cc1OC | -1.6 | 3.4 | 11.5 | 10.9 | 7.6 | / | /
CCOc1ccc(C(=O)NCC(=O)OCCCC(=O)c2ccc(F)cc2)cc1OCC | -7.8 | 13.3 | -3.7 | 26.9 | 7.6 | / | /
C(=C\c1nc(N2CCCCCC2)c2ccccc2n1)/c1ccccc1 | -22.8 | 45.7* | 27.4 | 50.3* | 43.8* | 31.0* | 37.8 | TIM10 conf=19.4
O=[N+]([O-])c1ccc(C=Nc2cccc3ccccc23)s1 | 103.1* | 76.7* | 22.8 | 78.8* | 14.1 | 77.0* | 69.7*
Cc1cccc(C(=O)OCC(=O)NCc2cccs2)c1 | -3.9 | 19.8 | 31.8 | 26.7 | 8.0 | / | /
O=C(C1CCN(c2ccc(N3CCOCC3)nn2)CC1)N1CCN(c2ccc(F)cc2)CC1 | 13.9 | 7.7 | -5.4 | -2.0 | 1.4 | / | /
S=c1[nH]nc2sc3ccccc3n12 | -17.6 | / | / | / | / | / | /
Cc1ccc2nc(Cl)c(/C=C/C(=O)c3ccco3)cc2c1 | 12.0 | 44.5* | 17.5 | 63.7* | 51.3* | 28.0 | 50.0* | TIM10 conf=51.8*
C[C@@H]1CN([C@@H](C)CO)C(=O)c2cc(NS(=O)(=O)c3ccc(Cl)cc3)ccc2O[C@H]1CN(C)Cc1ccncc1 | -2.3 | -14.7 | 7.2 | 5.3 | -3.8 | / | /
CC1CCCN(C(=S)SCC(=O)O)C1 (stereo unspecified) | -3.4 | 6.6 | 12.6 | 8.4 | -1.2 | / | /
CCn1c(=O)c(C(=O)NCc2ccccn2)c(O)c2ccccc21 | -13.2 | 44.7* | 13.7 | 59.6* | 37.8 | 16.0 | 57.8*
COc1cc(OC)cc(C(=O)Nc2ccc3nc4n(c(=O)c3c2)CCCC4)c1 | -0.4 | -29.1 | 21.0 | 14.7 | 9.6 | / | /
CCN(CC)C(=O)[C@H]1C[C@H](CC(=O)NCc2ccco2)C(=O)N2CCc3c([nH]c4cc(CCC(=O)N(C)C)ccc34)[C@]12C | 1.4 | 21.7 | / | 29.7 | -3.2 | / | /
CN1/C(=C\C=C(/C#N)C(=O)Nc2ccc(Cl)cc2)C(C)(C)c2ccccc21 | -0.3 | -7.2 | -3.6 | 0.3 | -1.2 | / | /
Cc1cc2nc3ccc(N(C)C)cc3nc2cc1N | 9.9 | 45.8* | 13.9 | 50.3* | 70.4* | 57.7* | 40.7* | TIM10 conf=72.8*
COc1ccc(/C=C/C=C2\N=C(SC)SC2=O)cc1 | 14.1 | 50.8* | -1.6 | 71.7* | 57.1* | 38.0* | 21.7 | TIM10 conf=-2.1
CCOc1ccc2c(c1)-c1c(ssc1=S)C(C)(C)N2 | -5.2 | 47.8* | 34.6 | 52.1* | 37.2 | 40.5* | 55.8*
OCCC1CN(Cc2cccn2-c2ncccn2)CCN1CCc1ccccc1 (stereo unspecified) | / | 0.6 | 8.4 | 7.9 | -6.5 | / | /
